# Screening results: PubChem, several laboratories
# GalR3 antag = human GalR3 antagonism | inhibition, % at 3 µM | HEK293 GalR3-CNG cAMP membrane potential fluorescence; galR3 body fused to GalR1 C-terminus | O60755 | 0.44% of 360,000 active;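 active = inhibition above the screen-wide average plus 3 SD, cut at about 13% in these data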;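 also: forskolin and galanin both at EC90 stimulate the cells; cAMP rise reported by CNG channel membrane potential dye signal; 0% = forskolin plus galanin with DMSO and 100% = forskolin alone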
# aDG glyco up = alpha-DG glycosylation activation; Pro5-aDG cells, alpha-DG glycosylation AlphaScreen (IIH6); 0% Pro5, 100% B10-LARGE cell signal; activation, % at 10 µM; 0.22% of 360,000 active;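 active = activation of at least 8% versus controls, or a plate z-score of at least 8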;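 also: Pro5 are CHO cells carrying HIG-tagged alpha-DG that lacks glycosylation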
# HIV Env fusion = inhibitors of HIV Env-mediated cell fusion; HeLa-JRFL Env/CEM21 cell fusion, luciferase; inhibition, % at 12.3 µM; 1.1% of 360,000 active;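 active = mean replicate inhibition score of at least 50 and every replicate individually at or above 50; inconclusive = only one of the two criteria met; inactive = mean below 50 and not all replicates reaching 50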;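 also: 0% = plate neutral controls and 100% = maraviroc near 300 nM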
# COUP-TFII inh = inhibitors of human COUP-TFII (NR2F2). P24468. HEK293T NGFI-A luciferase reporter, luminescence. inhibition, % at 8.6 µM. 0.7% of 370,000 active. AID 686940;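 active = inhibition above a per-plate cutoff, mean inhibition of test wells between control levels plus 3 SD, cut at about 38% in these data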;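 also: cells cotransfected with COUP-TFII expression vector driving the NGFI-A reporter; 0% = median of COUP-TF2 test wells and 100% = reporter-only cells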
# Target sequence (P24468 whole entry, looked up): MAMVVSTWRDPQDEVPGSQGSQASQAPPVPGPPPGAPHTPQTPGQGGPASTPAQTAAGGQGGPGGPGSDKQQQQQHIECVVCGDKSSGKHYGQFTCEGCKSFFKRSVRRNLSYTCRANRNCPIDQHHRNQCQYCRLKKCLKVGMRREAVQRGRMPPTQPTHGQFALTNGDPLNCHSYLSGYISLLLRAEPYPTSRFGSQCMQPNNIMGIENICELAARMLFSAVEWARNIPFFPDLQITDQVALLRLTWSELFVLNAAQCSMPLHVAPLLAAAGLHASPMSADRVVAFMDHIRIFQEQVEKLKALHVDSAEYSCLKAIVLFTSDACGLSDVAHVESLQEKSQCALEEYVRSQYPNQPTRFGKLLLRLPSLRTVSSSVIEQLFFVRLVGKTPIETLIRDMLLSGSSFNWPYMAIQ
# Gli-Sufu block = antagonists of Gli-Sufu signaling | Sufu-KO-LIGHT fibroblasts, Gli luciferase reporter luminescence | inhibition, % at 5 µM | 0.74% of 340,000 active | AID 588413;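 active = inhibition above about 55%, limit read from the data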;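 also: 0% = DMSO-treated cells and 100% = wells with medium but no cells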
# Gal4-VP16 ctr = VP16 inhibition counter-screen for COUP-TFII | inhibition, % at 8.5 µM | HEK293 Gal4-VP16 luciferase reporter, luminescence | 25% of 2,500 active | shares compounds with COUP-TFII inh | AID 687007; in the data active = inhibition above about 13%
# NR2F2 inh conf = confirmation of human COUP-TFII (NR2F2) inhibitors | HEK293 NGFI-A luciferase reporter, luminescence | inhibition, % at 8.5 µM | 45% of 2,500 active | shares compounds with COUP-TFII inh;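 active = mean inhibition over three repeats above a set limit taken from the earlier primary screen, cut at about 38% in these data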;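 also: 100% = cells given the luciferase reporter alone without the COUP-TF2 vector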
# Active calls of the source: *; ? = inconclusive; · = no result shown; [ ] = remark or other dose. Shown are actives, neighbours in structure and some others; about 2.1% of the full set was active somewhere.
SMILES,GalR3 antag,aDG glyco up,HIV Env fusion,COUP-TFII inh,Gli-Sufu block,Gal4-VP16 ctr,NR2F2 inh conf
COC(=O)c1ccc(CSc2nnc(CS(=O)Cc3ccc(Br)cc3)n2-c2ccccc2)cc1 (configuration not stated),-7,1,18,39*,29,0,15
CCCCCn1c(CN2CCN(C(=O)c3ccco3)CC2)nc2c1c(=O)n(C)c(=O)n2C,·,0,3,2,12,·,·
C[C@H]1CN([C@@H](C)CO)C(=O)Cc2cc(NC(=O)Nc3ccc(F)cc3)ccc2O[C@@H]1CN(C)S(=O)(=O)c1ccccc1,·,·,-5[16.7 µM],·,·,·,·
O=C1c2ccccc2S(=O)(=O)N1Cc1nc2ccccc2s1,-4,0,·,42*,-8,-6,29
O=C(Sc1cccc2cccnc12)c1ccc(F)cc1,-4,·,37,43*,·,47*,44*
CC1(C)N=C(N)N=C(N)N1c1ccc(Oc2ccc(Cl)cc2)c(Cl)c1,6,0,28,69*,65*,16*,65*
Cc1c(C(=O)NCc2ccc3c(c2)OCCO3)sc(=O)n1Cc1ccc(S(=O)(=O)N(C)C)cc1,-2,0,46,45*,·,5,14
COc1ccc(-c2csc3ncnc(NCCCO)c23)cc1,-3,0,50,44*,-2,14*,24
Fc1ccccc1-c1csc(-c2cccnc2)n1,-11,0,-45,-23,31,·,·
CCc1ccc(CNC(=O)c2cc3c(C)nc4ccccc4c3o2)cc1,·,1,17,51*,39,6,37
C[C@@H]1CN([C@@H](C)CO)C(=O)c2cc(C#CC3CCCCC3)cnc2O[C@@H]1CN(C)Cc1ccncc1,·,·,3[16.7 µM],·,·,·,·
CO[C@H]1CC[C@H]2CCOc3ccc(C#N)cc3C(=O)N(C)C[C@@H](C)C(=O)N(C)C[C@@H]1O2,·,·,14[16.7 µM],·,·,·,·
CN1C(=O)C2(C(C#N)=C(N)N(c3cc(Cl)cc(Cl)c3)C3=C2C(=O)CCC3)c2ccccc21 (configuration not stated),-4,0,·,43*,8,-16,26
C[C@@H]1CN([C@@H](C)CO)C(=O)c2cccc(NS(=O)(=O)c3ccc(F)cc3)c2O[C@H]1CN(C)Cc1ccc(C(F)(F)F)cc1,·,·,-13[16.7 µM],·,·,·,·
O=C(O)C[C@@H]1C[C@@H]2c3cc(NC(=O)c4ccc5c(c4)OCO5)ccc3O[C@@H]2[C@H](CO)O1,·,·,0[16.7 µM],·,·,·,·
C[C@H](NC(=O)C[C@H]1C[C@H]2c3cc(N(C)C)ccc3O[C@H]2[C@@H](CO)O1)c1ccccc1,·,·,27[16.7 µM],·,·,·,·
Cc1ccc(S(=O)(=O)CC2CSc3nc(N)cc(=O)n32)cc1 (configuration not stated),6,0,17,-8,8,·,·
CC1(C)CC(=O)/C(=C(/O)CCCN2C(=O)c3ccccc3C2=O)C(=NC(C)(C)C)C1,-1,0,1,12,3,·,·
c1ccc(Nc2ccccc2Nc2ccccn2)nc1,-6,0,·,1,1,·,·
O=C(NCCc1c[nH]c2ccccc12)C(=O)NCC(c1cccnc1)N1CCN(c2ccccc2)CC1 (configuration not stated),·,3,·,67*,13,0,34
O=C(N/N=C\c1ccc([N+](=O)[O-])o1)C1COc2ccccc2O1 (configuration not stated),-6,5,-21,44*,2,-5,25
CN(c1ccccc1)S(=O)(=O)c1ccc(Cl)c(C(=O)Nc2ccncc2)c1,-4,4,4,40*,21,1,2
Cc1ccc(S(=O)(=O)N(C)C[C@H]2Oc3c(NS(=O)(=O)c4ccccc4)cccc3C(=O)N([C@H](C)CO)C[C@@H]2C)cc1,·,·,-24[16.7 µM],·,·,·,·
COc1ccc([C@@]23Oc4cc(OC)cc(OC)c4[C@]2(O)[C@H](O)[C@H](C(=O)N(C)C)[C@H]3c2ccccc2)cc1,2,0,8,87*,77*,20*,74*
OC[C@@H]1CN(Cc2ccc(-c3ccccc3)cc2)C[C@H](n2cnc3c(NCc4ccc(F)cc4)ncnc32)O1,-9,5,51,75*,·,2,54*
SMILES,GalR3 antag,aDG glyco up,HIV Env fusion,COUP-TFII inh,Gli-Sufu block,Gal4-VP16 ctr,NR2F2 inh conf
COc1ccc(N2CCN(S(=O)(=O)c3ccc4c(c3)NC(=O)C(C)S4)CC2)cc1 (configuration not stated),12,0,2,42*,-5,-8,11
CC(C)C#Cc1ccc([C@H]2[C@@H](C#N)N(C(=O)CN(C)C)[C@@H]2CO)cc1,·,·,-33[16.7 µM],·,·,·,·
Cc1ccc(S(=O)(=O)Nc2ccc3c(c2)CC(=O)N([C@@H](C)CO)C[C@@H](C)[C@@H](CN(C)S(C)(=O)=O)O3)cc1,·,·,0[16.7 µM],·,·,·,·
Cn1nc(C(F)(F)F)c(C#N)c1N1CCN(c2ccc(F)cc2)CC1,-1,1,·,45*,4,11,31
CN1/C(=C\C(=O)CSc2cccc[n+]2[O-])C(C)(C)c2ccccc21,-7,0,-2,1,27,·,·
CC(C)Nc1ncnc2ccc(Br)cc12,-5,4,55*,53*,44,19*,45*
COc1ccc(/C=C2\SC(=O)N(CCCC(=O)Nc3ccc(C(=O)O)cc3)C2=O)cc1,-5,0,89*,98*,·,83*,96*
COC(=O)C[C@H]1C[C@@H]2c3cc(NC(=O)Nc4ccccc4)ccc3O[C@@H]2[C@H](CO)O1,·,·,-5[16.7 µM],·,·,·,·
COC(=O)c1ccc(/C=C2/SC(=S)N(CCCC(=O)Nc3ccc(O)cc3)C2=O)cc1,5,0,0,19,19,·,·
COc1ccc2c(c1)OC[C@H]1[C@H]2N2C(=O)CN(Cc3ccc(F)cc3)C(=O)[C@@]2(C)[C@H]1c1ccccc1,-7,1,48,2,8,·,·
CCN(CC)S(=O)(=O)c1ccc(Cl)c(NC(=S)NC(=O)C2CCCC2)c1,0,1,?,44*,15,2,21
Cc1ccc(Nc2nc3c(c(=O)[nH]2)CCCC3)cc1,-4,0,·,-27,-38,·,·
O=C(Nc1cccc(S(=O)(=O)Nc2ccccc2Cl)c1)c1ccc(Cl)nc1,0,2,·,47*,35,10,40*
C/C(=N\NC(N)=S)C1C2C3CC4C5CC(C42)C1C53 (configuration not stated),-8,1,-31,57*,37,11,43*
Cc1ccnc(OC(C(=O)O)C(OCc2ccccc2)(c2ccccc2)c2ccc(C(F)(F)F)cc2)n1 (configuration not stated),-2,0,14,47*,10,6,14
COc1cc(/C=N/NC(=O)c2cccc([N+](=O)[O-])c2)cc(OC)c1O,2,0,-13,2,1,·,·
C[C@@H]1CN([C@H](C)CO)S(=O)(=O)c2ccc(C#C[C@@H](C)O)cc2O[C@H]1CN(C)C(=O)C1CC1,·,·,-16[16.7 µM],·,·,·,·
COc1cccc(CNC(=O)c2cc3c(C)nc4ccccc4c3o2)c1,·,0,4,38*,8,3,16
